Results as given in PubChem BioAssay (NCI).
Several values for one entry are separate records, joined by “and”; a condition that tells them apart may be missing. Equal values may be shown once. About 83,000 compounds went through this panel and 20% of them were active in at least one assay; those are over-represented in the sample as a whole.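 48-hour exposure, single concentration, 96-well plates; percent growth endpoint where 0 means no net growth. Active: below 10.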

Key:
Experiment in all cases: NCI-60 one-dose screen, 48 h (100 = growth as untreated, 0 = no growth, -100 = all killed)
Conditions in all cases: 10 µM unless noted
NCI-H23 lung = tested on: NCI-H23 lung
NCI-H226 lung = tested on: NCI-H226 lung
NCI-H322M lung = tested on: NCI-H322M lung
HOP-62 NSCLC = tested on: HOP-62 NSCLC
NCI-H460 lung = tested on: NCI-H460 lung
HOP-92 NSCLC = tested on: HOP-92 NSCLC
NCI-H522 lung = tested on: NCI-H522 lung
A549/ATCC NSCLC = tested on: A549/ATCC NSCLC
786-0 renal = tested on: 786-0 renal
COLO 205 colon = tested on: COLO 205 colon
DU-145 prostate = tested on: DU-145 prostate
K-562 leukemia = tested on: K-562 leukemia
MALME-3M melanoma = tested on: MALME-3M melanoma
MDA-MB-231 breast = tested on: MDA-MB-231 breast
RXF 393 renal = tested on: RXF 393 renal
SF-268 CNS = tested on: SF-268 CNS
SF-295 CNS = tested on: SF-295 CNS
SF-539 CNS = tested on: SF-539 CNS
UACC-257 melanoma = tested on: UACC-257 melanoma
M14 melanoma = tested on: M14 melanoma

Measured: growth

Cn1cnc([N+](=O)[O-])c1Sc1ncnc2nc[nH]c12
inactive: NCI-H23 lung 72.9% and 79.9% | NCI-H226 lung 51.2% and 72.4% | NCI-H322M lung 55.1% and 47.5% | HOP-62 NSCLC 37.2% and 20.8% | NCI-H460 lung 70.4% and 69% | HOP-92 NSCLC 60.7% and 61.4% | NCI-H522 lung 65.1% and 85.9% | A549/ATCC NSCLC 82% and 107% | 786-0 renal 36.2% | COLO 205 colon 94.5% and 112% | DU-145 prostate 44.5% | K-562 leukemia 20.4% and 23.6% | MALME-3M melanoma 75.5% and 93.8% | MDA-MB-231 breast 31.3% and 57.8% | RXF 393 renal 79.5% and 94.4% | SF-268 CNS 69.1% and 49.2% | SF-295 CNS 33.5% and 31.1% | SF-539 CNS 37.8% and 33.3% | UACC-257 melanoma 73.4% and 98.4% | M14 melanoma 30.3% and 21.4%

O=S(=O)(Nc1ccccc1)C1CCCCC1
inactive: NCI-H23 lung 98.6% and 96.6% | NCI-H226 lung 106% and 103% | NCI-H322M lung 103% and 116% | HOP-62 NSCLC 107% and 101% | NCI-H460 lung 112% and 118% | HOP-92 NSCLC 113% and 108% | NCI-H522 lung 84.5% and 94.1% | A549/ATCC NSCLC 98.7% and 108% | 786-0 renal 105% and 110% | COLO 205 colon 102% and 122% | DU-145 prostate 108% and 113% | K-562 leukemia 97.6% and 93.8% | MALME-3M melanoma 121% and 123% | MDA-MB-231 breast 106% and 105% | RXF 393 renal 120% and 118% | SF-268 CNS 99% and 114% | SF-295 CNS 105% and 110% | SF-539 CNS 109% and 95.4% | UACC-257 melanoma 108% and 107% | M14 melanoma 101% and 99.5%

NC(=S)NN=C1CCC(C2CCCCC2)CC1 (stereo not given)
inactive: NCI-H23 lung 103% and 94.1% | NCI-H226 lung 89.1% and 73% | NCI-H322M lung 95.9% and 88.2% | HOP-62 NSCLC 113% and 111% | NCI-H460 lung 106% and 108% | HOP-92 NSCLC 95.7% and 92.3% | NCI-H522 lung 52.2% and 47.2% | A549/ATCC NSCLC 94% and 99.5% | 786-0 renal 96.7% and 91.9% | COLO 205 colon 102% and 95% | DU-145 prostate 96.7% and 103% | K-562 leukemia 89.9% and 89.5% | MALME-3M melanoma 90.6% | MDA-MB-231 breast 94.6% and 93.6% | RXF 393 renal 92.3% and 92.9% | SF-268 CNS 89.9% and 102% | SF-295 CNS 93% and 87.7% | SF-539 CNS 97.1% and 82.8% | UACC-257 melanoma 66.4% and 66.9% | M14 melanoma 92.2% and 85%

O=C1CCN(Cc2ccccc2)C(=S)N1
inactive: NCI-H23 lung 117% and 100% | NCI-H226 lung 110% and 105% | NCI-H322M lung 92.1% and 93% | HOP-62 NSCLC 101% and 103% | NCI-H460 lung 113% and 105% | HOP-92 NSCLC 70.4% and 92.4% | NCI-H522 lung 114% and 95.1% | A549/ATCC NSCLC 107% and 105% | 786-0 renal 108% and 109% | COLO 205 colon 111% and 108% | DU-145 prostate 140% and 107% | K-562 leukemia 87% | MALME-3M melanoma 92.6% and 101% | MDA-MB-231 breast 125% and 98.1% | RXF 393 renal 122% and 121% | SF-268 CNS 111% and 99.5% | SF-295 CNS 118% and 133% | SF-539 CNS 111% and 98.6% | UACC-257 melanoma 114% and 107% | M14 melanoma 103% and 112%
